The panel holds about 83,000 compounds, 20% with a hit somewhere; the sample as a whole holds those more often.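 How to read the values: 0–100, growth inhibition (40 = 60% inhibited); 0, no net growth; -100 to 0, cell death (-40 = 40% of starting cells died; -100 = all dead).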 Values without a mark were called inactive. Activity calls are given as the source filed them. How the source made its calls: active means growth percent below 10; inactive means the rest.

Holding throughout (test): NCI-60 one-dose screen, 48 h (100 = growth as untreated, 0 = no growth, -100 = all killed)
One experiment has as its system DU-145 prostate. The settings on record: 10 µM unless noted.
A further experiment has as its system K-562 leukemia. Conditions: 10 µM unless noted.
For a further experiment, the system named is MALME-3M melanoma. The settings on record: 10 µM unless noted.
For a further experiment, the system named is MDA-MB-231 breast. Conditions: 10 µM unless noted.
The next experiment has as its system RXF 393 renal. Conditions: 10 µM unless noted.
In a further experiment the test system is SF-268 CNS. The settings on record: 10 µM unless noted.
A further experiment concerns SF-295 CNS. Conditions: 10 µM unless noted.
A further experiment relates to SF-539 CNS. Conditions: 10 µM unless noted.
A further experiment has as its system UACC-257 melanoma. The settings on record: 10 µM unless noted.
Another experiment concerns HCT-15 colon. The settings on record: 10 µM unless noted.
A further experiment concerns HT29 colon. The settings on record: 10 µM unless noted.
The subject of the next experiment is SNB-19 CNS. The settings on record: 10 µM unless noted.
A further experiment concerns U251 CNS. The settings on record: 10 µM unless noted.
The next experiment relates to PC-3 prostate. The settings on record: 10 µM unless noted.
The subject of the next experiment is SK-MEL-5 melanoma. Conditions: 10 µM unless noted.
The test system of another experiment is UACC-62 melanoma. Conditions: 10 µM unless noted.
A further experiment relates to LOX IMVI melanoma. The settings on record: 10 µM.
Another experiment concerns SK-MEL-28 melanoma. Conditions: 10 µM unless noted.
A further experiment has as its system M14 melanoma. Conditions: 10 µM unless noted.
A further experiment deals with SNB-75 CNS. Conditions: 10 µM unless noted.

For the compound `CC(=O)c1cc(C(=O)c2ccccc2)n2c1ccc1ccccc12`, the growth in the experiment with DU-145 prostate was 128%; in the experiment on K-562 leukemia it was 94.4%; in the experiment with MALME-3M melanoma it was 131%; in the experiment on MDA-MB-231 breast it was 78.4%; in the experiment with RXF 393 renal, 93.1%; in the experiment with SF-268 CNS, 110%. Further, the growth in the experiment with SF-295 CNS is 106%; with SF-539 CNS it was 82.5%; in the experiment with UACC-257 melanoma, 118%; with HCT-15 colon, 104%; with HT29 colon, 109%; in the experiment on SNB-19 CNS, 98%. Further, the growth is 106% with U251 CNS; 81% with PC-3 prostate; 104% in the experiment with SK-MEL-5 melanoma; 86.9% with UACC-62 melanoma; 96.7% in the experiment with LOX IMVI melanoma; 122% in the experiment on SK-MEL-28 melanoma.

As to `CCCCSc1nc(NCCc2c[nH]c3ccccc23)c(C#N)c(-c2ccc(OC)cc2)n1`, the growth was 68.4% with DU-145 prostate; 22.4% in the experiment on K-562 leukemia; 93.4% with MALME-3M melanoma; 36.9% in the experiment with MDA-MB-231 breast; -2.63% (active) in the experiment on RXF 393 renal; 56% in the experiment with SF-268 CNS. In addition, the growth in the experiment on SF-295 CNS was 43.4%; in the experiment with SF-539 CNS, 54.4%; with UACC-257 melanoma it was 94.8%; in the experiment on M14 melanoma, 70.1%; in the experiment on HCT-15 colon, 24.9%; in the experiment with SNB-75 CNS, 65.4%. Besides, the growth is 55.2% in the experiment on U251 CNS; 23.2% in the experiment with PC-3 prostate; 46.2% with SK-MEL-5 melanoma; 71.2% in the experiment with UACC-62 melanoma; 37.7% in the experiment with LOX IMVI melanoma; 75.8% in the experiment on SK-MEL-28 melanoma.

For the compound `Cc1cc2nc3c([nH]c2cc1C)c1ccc(=O)cc1n3CCN(C)C`, the growth is 28.8% with DU-145 prostate; 9.48% (active) in the experiment with K-562 leukemia; 27.2% in the experiment with MALME-3M melanoma; 38.7% in the experiment with MDA-MB-231 breast; 57.8% in the experiment on RXF 393 renal; 61% with SF-268 CNS. The growth was 27% in the experiment on SF-295 CNS; 26.4% with SF-539 CNS; 64% with UACC-257 melanoma; 19.3% in the experiment on HCT-15 colon; 23.4% in the experiment with HT29 colon; 63.2% in the experiment with SNB-75 CNS. Also, the growth in the experiment on SNB-19 CNS is 38.2%; with U251 CNS, 40%; in the experiment on SK-MEL-5 melanoma, 41.5%; in the experiment on UACC-62 melanoma, 65.8%; with SK-MEL-28 melanoma it was 51.4%.

On to `C=C1CC[C@@H]2[C@]3(C)COC(c4ccco4)O[C@@H]3CC[C@@]2(C)[C@@H]1C/C=C1/C(=O)OCC1OC(C)=O` (stereo partly drawn), for which the growth is 48.8% in the experiment on DU-145 prostate; 3.97% (active) in the experiment on K-562 leukemia; -60.3% (active) in the experiment with MALME-3M melanoma; 48.8% in the experiment with MDA-MB-231 breast; 27.5% in the experiment with RXF 393 renal; 67.8% with SF-268 CNS. The growth in the experiment with SF-295 CNS is 59.5%; with SF-539 CNS it was -47.3% (active); in the experiment with UACC-257 melanoma, 58.7%; in the experiment on HCT-15 colon, -59% (active); in the experiment with HT29 colon, -46% (active); in the experiment on SNB-19 CNS, 75.9%. Besides, the growth in the experiment on U251 CNS was 8.15% (active); in the experiment on PC-3 prostate, 18.8%; in the experiment with SK-MEL-5 melanoma it was 43.9%; in the experiment with UACC-62 melanoma, 34.5%; in the experiment on LOX IMVI melanoma, -100% (active); with SK-MEL-28 melanoma, 59.6%.

With `CCOC(=O)c1ccc(Nc2nc(NN)nc(-c3ccc(F)cc3)c2C#N)cc1`, the growth in the experiment with DU-145 prostate was 113%; in the experiment on K-562 leukemia, 32.2%; in the experiment on MALME-3M melanoma, 98.5%; in the experiment with MDA-MB-231 breast, 76.7%; in the experiment on RXF 393 renal, 142%; in the experiment with SF-268 CNS, 109%. The growth with SF-295 CNS is 97.8%; in the experiment on SF-539 CNS it was 104%; in the experiment on UACC-257 melanoma it was 103%; in the experiment on HCT-15 colon, 109%; in the experiment on HT29 colon, 97.6%; in the experiment on SNB-19 CNS it was 100%. Besides, the growth in the experiment with U251 CNS was 115%; in the experiment on PC-3 prostate it was 103%; in the experiment with SK-MEL-5 melanoma, 102%; in the experiment with UACC-62 melanoma, 91.3%; in the experiment on LOX IMVI melanoma, 112%; in the experiment on SK-MEL-28 melanoma it was 109%.

As to `NC(=S)Nc1cccc(NC(N)=S)c1`, the growth was 101% in the experiment on DU-145 prostate; 9.26% (active) with K-562 leukemia; 84.3% with MALME-3M melanoma; 89.7% in the experiment on MDA-MB-231 breast; 104% with RXF 393 renal; 90.9% in the experiment with SF-268 CNS. In addition, the growth in the experiment with SF-295 CNS was 90.2%; in the experiment on SF-539 CNS, 100%; with UACC-257 melanoma, 98.1%; with M14 melanoma it was 125%; in the experiment on HCT-15 colon, 95.1%; with SNB-75 CNS, 97.6%. In addition, the growth with SNB-19 CNS is 88.3%; in the experiment on U251 CNS, 88.8%; in the experiment with PC-3 prostate it was 102%; in the experiment with SK-MEL-5 melanoma, 91.4%; with UACC-62 melanoma, 70.5%; with SK-MEL-28 melanoma it was 104%.

As for `CC12CC[C@@H]3[C@]4(C)COC(c5cn[nH]c5-c5cccc(Cl)c5)O[C@@H]4CC[C@@]3(C)[C@@H]1CC(C1=CCOC1=O)O2` (stereo partly drawn), the growth with DU-145 prostate was 56.6%; in the experiment on K-562 leukemia, 25%; with MALME-3M melanoma, 40.5%; in the experiment on MDA-MB-231 breast, 36.4%; with RXF 393 renal it was 18.3%; in the experiment with SF-268 CNS, 45.5%. Also, the growth in the experiment on SF-295 CNS was 35.4%; with SF-539 CNS it was 58.2%; in the experiment with UACC-257 melanoma, 43.3%; in the experiment on M14 melanoma, 25.3%; in the experiment with HCT-15 colon, 35.1%; in the experiment on SNB-19 CNS it was 56.8%. Moreover, the growth in the experiment with U251 CNS is 38.6%; in the experiment with PC-3 prostate, 12.6%; in the experiment on SK-MEL-5 melanoma, 8.92% (active); in the experiment on UACC-62 melanoma it was 26.9%; in the experiment with LOX IMVI melanoma it was 40.3%; with SK-MEL-28 melanoma, 36.3%.

For the compound `COc1cc(-c2nc3ccc(C)cc3[nH]2)ccc1OCc1nnc(-c2ccc(Br)cc2)o1`, the growth is 58.3% with DU-145 prostate; 3.01% (active) in the experiment on K-562 leukemia; 45% in the experiment with MALME-3M melanoma; 12.9% in the experiment with MDA-MB-231 breast; 25.2% with RXF 393 renal; 54.8% with SF-268 CNS. For the same compound, the growth is -54.1% (active) with SF-295 CNS; -82.7% (active) in the experiment on SF-539 CNS; -15.4% (active) in the experiment with UACC-257 melanoma; 19.2% in the experiment on HCT-15 colon; -53.7% (active) with HT29 colon; 85.7% with SNB-75 CNS. The growth in the experiment on SNB-19 CNS was 57.7%; in the experiment on U251 CNS it was 5.13% (active); in the experiment with PC-3 prostate it was 27.9%; with SK-MEL-5 melanoma it was 20.2%; in the experiment on UACC-62 melanoma it was 19.9%; in the experiment with LOX IMVI melanoma, 77.1%. In addition, the growth in the experiment on SK-MEL-28 melanoma was 27.1%.

Turning to `COc1ccc(/C=C/c2nc3ccccc3nc2Nc2cccc(C)c2)cc1`, the growth was 108% with DU-145 prostate; 84.2% in the experiment with K-562 leukemia; 115% in the experiment with MALME-3M melanoma; 88.5% with MDA-MB-231 breast; 109% with RXF 393 renal; 96.8% with SF-268 CNS. Moreover, the growth in the experiment with SF-295 CNS is 127%; in the experiment with SF-539 CNS, 103%; in the experiment with UACC-257 melanoma, 112%; with HCT-15 colon, 104%; in the experiment with HT29 colon, 101%; with SNB-75 CNS, 99%. The growth in the experiment with SNB-19 CNS was 98.5%; with U251 CNS, 96.1%; in the experiment on PC-3 prostate it was 96.5%; in the experiment with SK-MEL-5 melanoma, 95.7%; with UACC-62 melanoma it was 83.4%; in the experiment with LOX IMVI melanoma, 108%. The growth in the experiment with SK-MEL-28 melanoma is 108%.
